An excerpt weighted towards active compounds, which were near 3.1% of everything screened.
EWS-Fli inh – EWS/Fli-driven NR0B1 reporter inhibitors, primary screen, A673 cells, NR0B1 luciferase, luminescence, MLPCN library; viability-normalised; inhibition, % at 12.6 µM; actives 0.67% (n = 350,000); AID 651661, 2012;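 active = mean inhibition of at least 50% after viability correction, with every replicate also passing that limit; inconclusive = mean reaches 50% but only one of two replicates passes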;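 also: firefly luciferase signal divided by Alamar Blue viability fluorescence both relative to DMSO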
LGR2 antag – inhibitors of bursicon-induced LGR2 CRE-luciferase signal, primary screen, cell-based, HEK293, CRE-luciferase reporter, bursicon stimulation | Drosophila bursicon receptor LGR2 (rickets) | bursicon-stimulated, 4 h | inhibition, % at 9.99 µM | actives 0.35% (n = 380,000);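 active = drop in luminescence signal, shown as inhibition above about 50% in the replicate tests, limit read from the data, passing the limit was not always enough; inconclusive = probably only some replicates passing the limit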;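 also: agonist challenge used bursicon conditioned medium at about half maximal strength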
TROY signal inh – inhibitors of TROY-driven NF-kB signaling, primary screen, Q293 LMP1-TROYcd cells, NF-kB luciferase, uHTS; inhibition, % at 10 µM; actives 0.98% (n = 360,000); Q293 LMP1-TROYcd NF-kB luciferase reporter, 4 h;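 active = compounds whose plate-normalised and pattern-corrected inhibition of the luciferase reporter signal at the single screening dose is 50% or more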
EBV LMP1 NFkB – EBV LMP1-driven NF-kappaB luciferase reporter inhibitors, primary screen, cell-based, luminescence, single point. LMP1-induced NF-kappaB luciferase reporter cells. inhibition, % at 12.5 µM. actives 0.69% (n = 350,000). AID 504558, 2011; in the data active = inhibition above about 41%; inconclusive = no clear call, values can overlap the other calls;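 also: 0% = neutral control wells and 100% = reference inhibitor control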
TWEAK-Fn14 inh – inhibitors of TWEAK-Fn14 signaling, primary screen, luciferase reporter cells, uHTS; TWEAK-stimulated Fn14 reporter cells, luciferase luminescence, 8 h; inhibition, % at 10 µM; actives 2% (n = 360,000); AID 1159606, 2016; in the data active = inhibition above about 50%
PAX8 reporter – inhibitors of PAX8-driven TPO luciferase reporter, primary screen, RMG-I cells, single concentration; inhibition, % at 12.6 µM; SteadyGlo, 24 h; AID 652154, 2013; actives 1.2% (n = 360,000);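 active = mean replicate inhibition at least 60% with every replicate also reaching 60%; inconclusive = only one of the two criteria is met; inactive = mean below 60% and not all replicates reaching 60%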;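 also: luciferase light reporting Pax8 driven TPO promoter activity; plate controls were median of neutral control wells for no effect and mitoxantrone controls for full effect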
* = called active by the depositor.

For CCCCn1nc(C(=O)Nc2cc(C(F)(F)F)ccc2N2CCOCC2)ccc1=O the results were EWS-Fli inh 14, LGR2 antag 5, TROY signal inh 2, EBV LMP1 NFkB -2, TWEAK-Fn14 inh -1 and PAX8 reporter 93*.
COc1ccc2c3c(n(C)c2c1)[C@H](CO)N(CC1CC1)CC31CCN(C(=O)c2cccnc2)CC1 was read as EWS-Fli inh -2 and LGR2 antag 5.
For C[C@@H]1CN([C@H](C)CO)C(=O)c2cc(-c3ccc(C#N)cc3)cnc2O[C@H]1CN(C)C(=O)CC1CC1 the results were EWS-Fli inh -9 and LGR2 antag -6.
Screening O=C(Nc1ccc(NC(=O)c2cccc([N+](=O)[O-])c2)cc1)c1cccc([N+](=O)[O-])c1 returned EWS-Fli inh -12, LGR2 antag -19, TROY signal inh -17, EBV LMP1 NFkB 4, TWEAK-Fn14 inh -8 and PAX8 reporter -9.
Screening O=Cc1c(Cl)nc2ccccn12 returned EWS-Fli inh 3, LGR2 antag -22, TROY signal inh -6, EBV LMP1 NFkB -5, TWEAK-Fn14 inh -25 and PAX8 reporter 5.
For COc1cccc(NC(=O)COc2ccc(Br)c(C)c2)c1 the results were EWS-Fli inh -40, LGR2 antag -65, TROY signal inh -25, EBV LMP1 NFkB -1, TWEAK-Fn14 inh -22 and PAX8 reporter -14.
`C[C@H](CO)N1C[C@H](C)[C@@H](CN(C)Cc2ccc(C(F)(F)F)cc2)OCCCC[C@H](C)Oc2ccc(NC(=O)Nc3ccc(F)cc3)cc2C1=O` gave EWS-Fli inh 12, LGR2 antag 12 and PAX8 reporter 88*.
Screening CN(Cc1c(C(=O)N/N=C/c2cccc(O)c2)nnn1-c1nonc1N)C1CCCCC1 returned LGR2 antag 2, TROY signal inh -10, EBV LMP1 NFkB 1, TWEAK-Fn14 inh -7 and PAX8 reporter 4.
CNc1nc2cc([N+](=O)[O-])c([N+](=O)[O-])cc2nc1NC was read as EWS-Fli inh 10, LGR2 antag 11, TROY signal inh 27, EBV LMP1 NFkB 30, TWEAK-Fn14 inh 51* and PAX8 reporter -10.
COc1cc(C2C3=C(COC3=O)Oc3cc4c(cc32)OCO4)cc(OC)c1O (stereo not drawn) was read as EWS-Fli inh 57*, LGR2 antag -5, TROY signal inh 15, EBV LMP1 NFkB -9, TWEAK-Fn14 inh -8 and PAX8 reporter 90*.
For CC(=O)c1c(O)cc(O)c(C(C)=O)c1O the results were TROY signal inh 59*, EBV LMP1 NFkB 3 and TWEAK-Fn14 inh -28.
Cc1cccc(C)c1-n1nnnc1-c1nc2cc3ccccc3cc2[nH]c1=O was read as EWS-Fli inh 54*, LGR2 antag -9, TROY signal inh 25, TWEAK-Fn14 inh 45 and PAX8 reporter 48.
C[C@H](CO)N1C[C@H](C)[C@@H](CN(C)Cc2ccc(C(F)(F)F)cc2)Oc2ccc(NC(=O)Cc3ccccc3)cc2CC1=O was read as LGR2 antag 2 and PAX8 reporter 52.
For C/C=C/c1ccc([C@H]2[C@@H](CO)N(C(=O)CC)C23CN(S(=O)(=O)CC)C3)cc1 the results were EWS-Fli inh 4, LGR2 antag 2 and PAX8 reporter 2.
For CC(=O)OCC(=O)C1CCC2C3CC=C4CC(O)CCC4(C)C3CCC12C (stereo not drawn) the results were EWS-Fli inh 1, LGR2 antag -2, TROY signal inh -13, EBV LMP1 NFkB -1, TWEAK-Fn14 inh -16 and PAX8 reporter -4.
CCCCC(=O)NC(c1ccccc1)c1ccc2cccnc2c1O (stereo not drawn) was read as EWS-Fli inh 36, LGR2 antag 27, TROY signal inh 11, EBV LMP1 NFkB 48*, TWEAK-Fn14 inh 20 and PAX8 reporter 87*.
Screening CCC(=O)n1nc(-c2ccc(Cl)cc2)nc1SC returned TROY signal inh -31, EBV LMP1 NFkB -9, TWEAK-Fn14 inh 77* and PAX8 reporter -156.
CCOCCOC(=O)c1[nH]c2c(c1C)C(=O)CC(c1cccs1)C2 (stereo not drawn) was read as EWS-Fli inh 53*, LGR2 antag -20, TROY signal inh 19, EBV LMP1 NFkB -1, TWEAK-Fn14 inh 2 and PAX8 reporter 60.
Screening COc1ccc(Nc2cc3n(c(=O)n2)CCc2cc(OC)c(OC)cc2-3)cc1 returned EWS-Fli inh -9, LGR2 antag -32, TROY signal inh 16, EBV LMP1 NFkB 12, TWEAK-Fn14 inh -43 and PAX8 reporter 16.
`CCn1nc(C)cc1-c1nnc(SCC(=O)Nc2ccccc2)n1CCCOC` gave EWS-Fli inh 0, TROY signal inh -4, EBV LMP1 NFkB 2, TWEAK-Fn14 inh 7 and PAX8 reporter -19.
Screening Cc1ccc(-c2nc3cc(N)ccc3o2)cc1 returned TROY signal inh -12, EBV LMP1 NFkB 6 and TWEAK-Fn14 inh 70*.
For C/C=C/c1ccc(OCCCNCC(C)O)c(OC)c1 (stereo not drawn) the results were EBV LMP1 NFkB 3 and TWEAK-Fn14 inh 86*.
`Cc1cccc(Nc2ccncc2S(N)(=O)=O)c1` gave EWS-Fli inh 0, LGR2 antag -6, TROY signal inh 12, TWEAK-Fn14 inh 70* and PAX8 reporter 6.
`CCNC(=S)N1CCN(c2nc(-c3ccc(F)cc3)cs2)CC1` gave EWS-Fli inh -2, LGR2 antag -7, TROY signal inh 7, EBV LMP1 NFkB 9, TWEAK-Fn14 inh -2 and PAX8 reporter 6.
CN1CCN(C(=O)c2cc([N+](=O)[O-])cc([N+](=O)[O-])c2)CC1 was read as EWS-Fli inh 3, LGR2 antag 8, TROY signal inh -4, EBV LMP1 NFkB 11, TWEAK-Fn14 inh 80* and PAX8 reporter -6.
For CC(C)(C)c1ccc(S(=O)(=O)/N=C2\C=C(NS(=O)(=O)c3ccccc3)C(=O)c3ccccc32)cc1 the results were LGR2 antag 14, TROY signal inh 11, EBV LMP1 NFkB 2, TWEAK-Fn14 inh 14 and PAX8 reporter 0.
Screening Cc1cc(N2CCCCC2)n2ncc(-c3ccc(Cl)cc3)c2n1 returned TROY signal inh 70*, EBV LMP1 NFkB -61, TWEAK-Fn14 inh 74* and PAX8 reporter -183.
CCOC(=O)C(=Cc1ccc(N(C)C)cc1)C(=O)c1ccccc1 was read as EWS-Fli inh -19, LGR2 antag 4, TROY signal inh 11, TWEAK-Fn14 inh 35 and PAX8 reporter -10.
COC(=O)C1=C(C(=O)OC)[C@@H]2N(C)c3ccccc3[C@@]23C[C@@H](C(=O)OC)N(C(=O)c2cccs2)C3=N1 was read as EWS-Fli inh 7, LGR2 antag 2, TROY signal inh 24, EBV LMP1 NFkB -1, TWEAK-Fn14 inh 25 and PAX8 reporter 15.
For Cc1cc(NC(=O)CSc2nc3c(c(=O)n2CCc2ccccc2)SC(C)C3)no1 (stereo not drawn) the results were EWS-Fli inh 5, TROY signal inh -21, EBV LMP1 NFkB 77*, TWEAK-Fn14 inh 1 and PAX8 reporter 11.
For Cc1ccc(C(=O)NC(=S)Nc2cccnc2Cl)cc1 the results were EWS-Fli inh -39, LGR2 antag 26, TROY signal inh 44, EBV LMP1 NFkB -21, TWEAK-Fn14 inh 73* and PAX8 reporter -119.
